# According to PubChem BioAssay (EPA / NIEHS):
# Records with an inconclusive call do not appear. The source made the active and inactive calls. The calls were made as follows, unless noted: active = hit-call score of the fitted dose curve at least 0.9, where 1 is the maximum; inconclusive = response in the unintended direction; inactive = score below 0.9.
# Tests used:
# [1] = Tanguay_ZF_120hpf_EYE_legacy: (Legacy) Oregon State University Tanguay Lab 120 Hour Post-fertilization zebrafish Assay for Eye Malformation (AID 2283636);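 also: binary presence or absence of eye malformation scored by brightfield in 120 hpf larvae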
# In short: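 Dechorionated wild-type Tropical 5D zebrafish embryos were exposed statically from 6 hpf, one per well, to 120 hpf at 28C in sealed, foil-covered plates with 0.64% DMSO. Eye malformation was scored present/absent by brightfield microscopy against DMSO controls.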
# [2] = Tanguay_ZF_120hpf_SNOU_legacy: (Legacy) Oregon State University Tanguay Lab 120 Hour Post-fertilization zebrafish Assay for Snout Malformation (AID 2283637)
# In short: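 Tropical 5D wild-type zebrafish embryos, dechorionated with pronase at 4 hpf, were exposed singly from 6 hpf to 120 hpf statically at 28C in 0.64% DMSO. Snout malformation was scored present/absent by brightfield microscopy, fitted against DMSO.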
# [3] = Tanguay_ZF_120hpf_JAW_legacy: (Legacy) Oregon State University Tanguay Lab 120 Hour Post-fertilization zebrafish Assay for Jaw Malformation (AID 2283638)
# In short: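 Wild-type 5D embryos, chorion removed at 4 hpf, dosed singly from 6 hpf; 28C static, sealed, foil-covered, to 120 hpf. Endpoint: jaw defect yes/no (brightfield); mortality excludes scoring.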
# [4] = Tanguay_ZF_120hpf_OTIC_legacy: (Legacy) Oregon State University Tanguay Lab 120 Hour Post-fertilization zebrafish Assay for Otic Vesicle Malformation (AID 2283639)
# In short: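 Otic vesicle malformation is read as a yes/no morphology call at 120 hpf. Exposure is static at 28C with 0.64% (vol/vol) DMSO; embryos that die are excluded from non-mortality endpoints.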
# [5] = Tanguay_ZF_120hpf_BRAI_legacy: (Legacy) Oregon State University Tanguay Lab 120 Hour Post-fertilization zebrafish Assay for Brain Malformation (AID 2283641)
# In short: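 Static exposure of staged wild-type embryos until 120 hpf, kept at 28C with light excluded and final DMSO of 0.64% (vol/vol). Presence or absence of brain malformation was noted under brightfield; mortality precluded scoring.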
# [6] = Tanguay_ZF_120hpf_CFIN_legacy: (Legacy) Oregon State University Tanguay Lab 120 Hour Post-fertilization zebrafish Assay for Caudal Fin Malformation (AID 2283649)
# In short: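 Single dechorionated 5D wild-type embryos are dosed at 6 hpf (final DMSO 0.64%) and held statically at 28C. Caudal fin malformation is recorded as present or absent at 120 hpf under brightfield, excluding dead embryos.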
# [7] = Tanguay_ZF_120hpf_PIG_legacy: (Legacy) Oregon State University Tanguay Lab 120 Hour Post-fertilization zebrafish Assay for Pigmentation Malformation (AID 2283650)
# In short: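 Tropical 5D wild-type zebrafish embryos, dechorionated with pronase at 4 hpf, were exposed singly from 6 hpf to 120 hpf statically at 28C in sealed, dark plates with 0.64% DMSO; pigmentation scored present/absent by brightfield microscopy, fitted against DMSO.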
# [8] = Tanguay_ZF_120hpf_CIRC_legacy: (Legacy) Oregon State University Tanguay Lab 120 Hour Post-fertilization zebrafish Assay for Circulatory Malformation (AID 2283651)
# In short: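 Using wild-type Tropical 5D zebrafish, we exposed dechorionated embryos from 6 to 120 hpf in embryo medium with 0.64% DMSO. Circulatory defects were scored as present or absent; 5uM trimethyltin chloride served as positive control.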
# [9] = Tanguay_ZF_120hpf_SWIM_legacy: (Legacy) Oregon State University Tanguay Lab 120 Hour Post-fertilization zebrafish Assay for Swim Bladder Malformation (AID 2283654);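 also: swim bladder malformation in each larva scored yes or no under brightfield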
# In short: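 Dechorionated Tropical 5D wild-type embryos, placed singly from 6 hpf, were statically exposed at 28C to 120 hpf with 0.64% DMSO final; swim bladder malformation was scored present/absent by brightfield microscopy, gain of signal relative to DMSO controls.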
# [10] = Tanguay_ZF_120hpf_TRUN_legacy: (Legacy) Oregon State University Tanguay Lab 120 Hour Post-fertilization zebrafish Assay for Truncated Body (AID 2283655)
# In short: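 Single dechorionated zebrafish embryos received test chemical from 6 hpf in 0.64% DMSO, kept at 28C. At 120 hpf, brightfield inspection noted any truncated body.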
# [11] = Tanguay_ZF_120hpf_SOMI_legacy: (Legacy) Oregon State University Tanguay Lab 120 Hour Post-fertilization zebrafish Assay for Somite Malformation (AID 2283647)
# In short: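 Somitogenesis defects are recorded as binary calls in whole larvae at 120 hpf after continuous static chemical exposure starting at 6 hpf in dechorionated 5D embryos. DMSO serves as negative control and baseline.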
# [12] = Tanguay_ZF_120hpf_PFIN_legacy: (Legacy) Oregon State University Tanguay Lab 120 Hour Post-fertilization zebrafish Assay for Pectoral Fin Malformation (AID 2283648);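 also: each larva judged yes or no for fin defect by brightfield with dead larvae skipped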
# In short: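 Tropical 5D wild-type embryos, dechorionated with pronase at 4 hpf, were placed singly in wells at 6 hpf and statically exposed until 120 hpf at 28C, sealed and dark, with 0.64% (vol/vol) final DMSO; pectoral fin malformation scored present/absent.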
# [13] = Tanguay_ZF_120hpf_NC_legacy: (Legacy) Oregon State University Tanguay Lab 120 Hour Post-fertilization zebrafish Assay for Notochord and Tail Malformation (AID 2283656)
# In short: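 Dechorionated 5D zebrafish, 1/well from 6 hpf; static exposure to 120 hpf, 28C, sealed, dark; final DMSO 0.64% v/v. NC scored binary (present/absent); dead embryos not scored. Fit vs DMSO baseline, gain direction.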
# [14] = read-out: solute carrier (SLC22A6), SLC22A6 (gene 9356); experiment: LTEA_HepaRG_SLC22A6: Life Technologies and Expression Analysis (LTEA) Assay for solute carrier (SLC22A6) using HepaRG (AID 2283653; active = hit-call score of the fitted dose curve at least 0.9, where 1 is the maximum; inactive = score below 0.9); conditions: mRNA level, 48 h; actives raise or lower the signal
# In short: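 Gene-expression endpoint in HepaRG hepatic cells: duplicate 8-point concentration-response, highest 100 uM, 48 h treatment in serum-free medium with 0.5% DMSO. SLC22A6 expression measured by qRT-PCR, normalised to ACTB/GAPDH/POLR2A.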
# [15] = read-out: solute carrier (SLC10A1), SLC10A1 (gene 6554); experiment: LTEA_HepaRG_SLC10A1: Life Technologies and Expression Analysis (LTEA) Assay for solute carrier (SLC10A1) using HepaRG (AID 2283657; active = hit-call score of the fitted dose curve at least 0.9, where 1 is the maximum; inactive = score below 0.9); conditions: mRNA level, 48 h; actives raise or lower the signal
# In short: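 Differentiated HepaRG cells were plated 48 h, then exposed in serum-free induction medium for 48 h to 8 concentrations (top 100 uM, half-log steps, 0.5% DMSO). SLC10A1 mRNA was quantified by qRT-PCR normalized to ACTB, GAPDH, POLR2A; bidirectional fit versus DMSO.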
# [16] = read-out: matrix metalloproteinase-1 (MMP1), MMP1 (gene 4312); experiment: LTEA_HepaRG_MMP1: Life Technologies and Expression Analysis (LTEA) Assay for matrix metalloproteinase-1 (MMP1) using HepaRG (AID 2283658; active = hit-call score of the fitted dose curve at least 0.9, where 1 is the maximum; inactive = score below 0.9); conditions: mRNA level, 48 h; actives raise or lower the signal
# In short: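 In this screen, human liver HepaRG cultures receive each chemical in duplicate for 48 h (top 100 uM, 0.5% DMSO). MMP1 expression is then quantified by TaqMan qRT-PCR with ACTB/GAPDH/POLR2A normalization.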
# [17] = Tanguay_ZF_120hpf_PE_legacy: (Legacy) Oregon State University Tanguay Lab 120 Hour Post-fertilization zebrafish Assay for Pericardial Edema (AID 2283640)
# In short: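 Zebrafish larvae are exposed from early development to 120 hpf at 28C, with 0.64% DMSO final. Each surviving larva receives a yes/no pericardial edema call by brightfield imaging, analysed relative to the DMSO baseline.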
# [18] = tested on: Thyroperoxidase (TPO), gene 54314; experiment: CCTE_Simmons_AUR_rTPO: CCTE's Amplex UltraRed Assay for Thyroperoxidase (TPO) Inhibition, Simmons Lab (AID 2283662);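 also: potency for loss of signal meaning inhibition of peroxidase activity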
# In short: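 Rat thyroid microsomal TPO + 25 uM AUR in 200 mM K phosphate; cpd 5 nM–87.5 uM [final], 8 conc, 0.5% DMSO; 300 uM H2O2 starts rxn; 37C dark 30 min; endpoint FI 544/590 nm; n=3.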
# [19] = CCTE_Simmons_CellTiterGLO_HEK293T: Viability Assessment in CCTE's Assays for Thyroperoxidase (TPO) Inhibition, Simmons Lab (AID 2283665);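 also: cells exposed to compound for 24 h before readout; actives reduce ATP signal below DMSO vehicle meaning cytotoxicity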
# In short: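 Cytotoxicity counter-screen: human HEK293T cells in low-serum (1% FBS) medium receive test chemical, 5 nM to 87.5 uM final, for 24 h; ATP is quantified by luciferase luminescence.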
Structure (SMILES),outcome [1],outcome [2],outcome [3],outcome [4],outcome [5],outcome [6],outcome [7],outcome [8],outcome [9],outcome [10],outcome [11],outcome [12],outcome [13],outcome [14],AC50 [15],outcome [16],outcome [17],AC50 [18],AC50 [19]
CCCCCCCCCCCO,inactive,inactive,inactive,inactive,inactive,inactive,inactive,inactive,inactive,inactive,–,–,–,–,–,–,–,–,–
CN1C(=O)CC[C@H]1c1cccnc1,inactive,inactive,inactive,–,inactive,inactive,inactive,inactive,inactive,inactive,inactive,inactive,inactive,–,–,–,–,–,–
Cc1occc1C(=O)Nc1ccc(C(=O)N2CCC(F)(F)/C(=C\C(=O)N3CCC(N4CCCCC4)CC3)c3ccccc32)cc1,inactive,inactive,inactive,–,inactive,inactive,inactive,–,–,inactive,inactive,–,inactive,inactive,41.9 µM (active),inactive,–,–,–
O=C=NCCCCCCN=C=O,–,inactive,inactive,inactive,inactive,inactive,–,inactive,–,inactive,–,–,–,–,–,–,inactive,–,–
CCCCCCCC[Si](OCC)(OCC)OCC,–,inactive,inactive,inactive,inactive,inactive,inactive,–,inactive,inactive,inactive,–,inactive,–,–,–,–,–,–
CC(=O)N1CCN(c2ccc(OC[C@H]3CO[C@](Cn4ccnc4)(c4ccc(Cl)cc4Cl)O3)cc2)CC1,–,inactive,–,inactive,–,inactive,–,inactive,inactive,inactive,inactive,–,inactive,–,–,–,–,19.2 µM (active),1.26 µM (active)
CC/C(=C(/CC)c1ccc(O)cc1)c1ccc(O)cc1,–,inactive,inactive,inactive,inactive,inactive,–,inactive,inactive,–,–,inactive,–,–,–,–,inactive,5.22 µM (active),8.59 µM (active)
COc1ccc2cc(S(=O)(=O)N[C@H](CC(=O)N[C@H](Cc3ccc(CN4[C@H](C)CCC[C@@H]4C)cc3)C(=O)N(C)C(C)C)c3ccc4c(c3)OCO4)ccc2c1,inactive,inactive,inactive,–,inactive,inactive,inactive,inactive,inactive,inactive,–,–,inactive,–,–,–,–,–,–
O=CCCCC=O,inactive,inactive,inactive,inactive,inactive,inactive,inactive,–,inactive,inactive,inactive,–,inactive,–,–,–,–,–,–
OCCO,inactive,inactive,inactive,–,inactive,inactive,inactive,inactive,inactive,inactive,–,–,inactive,–,–,–,inactive,–,–
CCCCOC(=O)CC(CC(=O)OCCCC)(OC(C)=O)C(=O)OCCCC,–,inactive,inactive,inactive,inactive,–,inactive,inactive,inactive,inactive,–,–,–,–,–,–,inactive,–,–
